# Test results published in PubChem BioAssay (NCI).
# This is part of a sample that, as a whole, favours compounds with a hit. Of some 83,000 tested, about 20% had one in any assay.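 Interpretation: 100, growth as untreated; towards 0, rising growth inhibition; 0, no net growth; 0 to -100, cell death. Compounds scoring below 10 were considered active.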 Values without a mark were called inactive. Calls of active or inactive are those of the source.
# Tested on: SNB-75 CNS
# Assay: NCI-60 one-dose screen, 48 h (100 = growth as untreated, 0 = no growth, -100 = all killed)
# Conditions: 10 µM unless noted
row,SMILES,growth
1,NC(=O)c1c(NC(=O)c2ccc(Cl)cc2)sc2c1CCC(=O)C2,45.4%
2,Nc1c(C(=O)Nc2cccc3ncccc23)sc2nc3c(cc12)C(=O)CCC3,43.7%
3,CCOC(=O)c1cn2ncnc(Oc3ccc(NC(=O)NC4CC4)c(F)c3)c2c1C,91.3%
4,CCOC(=O)c1c2c(n3c1NCC3)-c1ccccc1C2=O,83.5%
5,CCCC(O)Cn1ncc(C(=O)OCC)c1NC(=O)NCc1cccc(F)c1 (stereo not given),93.6%
6,O=C(CCC(=O)c1nc2ncccc2[nH]1)NN1C(=O)CSC1c1ccc(Cl)cc1 (stereo not given),84.7%
7,COc1ccc2nc(Cl)c(/C=C/C(=O)c3ccc(NC(=O)CSc4nnc(-c5ccc(Cl)c(Cl)c5)n4-c4ccccc4)cc3)cc2c1,84.1%
8,CS(=O)(=O)Nc1cncc(-c2ccc3ncnc(Nc4ccc(F)c(Cl)c4)c3c2)c1,33%
9,Cc1ccc(-c2nc(C#N)c(S(=O)(=O)NCCO)o2)cc1,105%
10,O=C1OCC2=C1C(c1cccc(C(F)(F)F)c1)c1cc3c(cc1N2CCO)OCO3 (stereo not given),19%
11,Cc1[nH]c(C(=O)Nc2cccc(OC3CCNCC3)c2)c(Cl)c1Cl,82.3%
12,O=C1/C(=C/c2ccc(Br)cc2)COc2ccc(O)c(O)c21,20.4%
13,CCN1C(=S)N(CC)C2C1NC(=S)N2/N=C/C=C/c1ccccc1OC (stereo not given),-5.85% (active)
14,COc1cc(-c2nc3occn3c2-c2ccnc(NCCCNS(=O)(=O)c3ccccc3)n2)ccc1F,102%
15,O=C(O)c1cccc(N/C=C/C(=O)c2cc3cc(Br)ccc3oc2=O)c1,83.7%
16,N#Cc1c(Nc2ccc(F)cc2)n[nH]c1-c1cccs1,85.6%
17,COc1ccc(C2C(C#N)=C(N)Oc3c2sc2c(Br)cccc32)cc1 (stereo not given),11.3%
18,CCNc1nc(-c2ccc(F)cc2)c(C#N)c(=O)n1C,37.9%
19,CC12CCC(/C(=C/NNc3ccc([N+](=O)[O-])cc3[N+](=O)[O-])C1=O)C2(C)C (stereo not given),136%
20,S=c1[nH]c2cc(Cl)ccc2o1,111%

row,SMILES,growth
1,COc1cc2c3c(c1O)-c1ccccc1[C@@H]1OC(=O)N(CC2)[C@H]31,90.5%
2,CC(C)CSc1oc(-c2ccccc2)nc1S(=O)(=O)c1ccccc1,89.3%
3,C#CCOc1cccc(-c2ncc3cc(NC(=O)CCl)ccc3n2)c1,24.4%
4,Cn1c(=O)c2c(nc(NC3=NS(=O)(=O)c4ccccc43)n2Cc2ccccc2)n(C)c1=O,93.1%
5,COc1cc2c(c(OC)c1OC)C(=O)CC(c1cccc(NC(=O)c3ccccc3Br)c1)O2 (stereo not given),93.3%
6,CC(C)(CO)N(CCO)CCO,102%
7,CC(=O)c1c(Nc2ccc(F)c(F)c2F)[nH]c2c(F)cc(F)cc2c1=O,-14.8% (active)
8,C#CCOc1ccc2ncnc(Nc3cccc(NC(=O)CCl)c3)c2c1,68.9%
9,COc1ccc(/C=C/C(=O)c2ccc(NC(=O)CSc3nnc(-c4cc(-c5ccccc5)nc5ccccc45)n3-c3ccccc3)cc2)cc1,100%
10,CCn1cc(C2=C(c3cn(C)c4ncccc34)C(=O)NC2=O)c2cccnc21,-10.8% (active)
11,NNC(=S)N/N=C/c1ccccn1,59.6%
12,Cc1ccc2nc(Cl)c(Cn3nnnc3SCc3ccccc3)cc2c1,93.4%
13,Clc1nn2c(Cn3cnc4c(NCc5ccccc5)ncnc43)nnc2c2ccccc12,37.1%
14,CN(C)c1ccc(/C=C2/C=C(c3ccccc3)OC2=O)cc1,102%
15,O=C(CN1C(=O)NC2NC(=O)NC21)N/N=C/c1ccc(Cl)cc1Cl (stereo not given),82.8%
16,COc1cccc(Nc2ccnc3[nH]c4ccc([N+](=O)[O-])cc4c23)c1,21%
17,COc1ccc(C/C(C)=C(/c2ccc(OCCN3CCCCCC3)cc2)c2ccc(OC(=O)NCc3ccccc3)cc2)cc1,90.7%
18,O=C(O)C1CN(c2cccc(Cl)c2)N(c2cccc(Cl)c2)C1=O (stereo not given),76.9%
19,CN(C)c1ccc(/C=C/C(=O)c2ccc(Nc3nc(Nc4ccc(F)cc4)nc(Nc4ccc(Cl)cc4)n3)cc2)cc1,76.9%
20,COC(=O)c1nc(-c2ccccc2)oc1S(=O)(=O)N1CCC(C(N)=O)CC1,93.2%

# Tested on: SNB-19 CNS
# Assay: as above
# Conditions: 10 µM unless noted
row,SMILES,growth
1,NC(=O)c1c(NC(=O)c2ccc(Cl)cc2)sc2c1CCC(=O)C2,71.1%
2,Nc1c(C(=O)Nc2cccc3ncccc23)sc2nc3c(cc12)C(=O)CCC3,38%
3,CCOC(=O)c1cn2ncnc(Oc3ccc(NC(=O)NC4CC4)c(F)c3)c2c1C,89.2%
4,CCOC(=O)c1c2c(n3c1NCC3)-c1ccccc1C2=O,99.3%
5,CCCC(O)Cn1ncc(C(=O)OCC)c1NC(=O)NCc1cccc(F)c1 (stereo not given),102%
6,O=C(CCC(=O)c1nc2ncccc2[nH]1)NN1C(=O)CSC1c1ccc(Cl)cc1 (stereo not given),94.2%
7,COc1ccc2nc(Cl)c(/C=C/C(=O)c3ccc(NC(=O)CSc4nnc(-c5ccc(Cl)c(Cl)c5)n4-c4ccccc4)cc3)cc2c1,91.3%
8,CS(=O)(=O)Nc1cncc(-c2ccc3ncnc(Nc4ccc(F)c(Cl)c4)c3c2)c1,42.9%
9,Cc1ccc(-c2nc(C#N)c(S(=O)(=O)NCCO)o2)cc1,88.3%
10,O=C1OCC2=C1C(c1cccc(C(F)(F)F)c1)c1cc3c(cc1N2CCO)OCO3 (stereo not given),30.1%
11,Cc1[nH]c(C(=O)Nc2cccc(OC3CCNCC3)c2)c(Cl)c1Cl,74.6%
12,O=C1/C(=C/c2ccc(Br)cc2)COc2ccc(O)c(O)c21,6.19% (active)
13,CCN1C(=S)N(CC)C2C1NC(=S)N2/N=C/C=C/c1ccccc1OC (stereo not given),26.5%
14,COc1cc(-c2nc3occn3c2-c2ccnc(NCCCNS(=O)(=O)c3ccccc3)n2)ccc1F,78.2%
15,O=C(O)c1cccc(N/C=C/C(=O)c2cc3cc(Br)ccc3oc2=O)c1,94%
16,N#Cc1c(Nc2ccc(F)cc2)n[nH]c1-c1cccs1,85.6%
17,COc1ccc(C2C(C#N)=C(N)Oc3c2sc2c(Br)cccc32)cc1 (stereo not given),44.8%
18,CCNc1nc(-c2ccc(F)cc2)c(C#N)c(=O)n1C,60.6%
19,CC12CCC(/C(=C/NNc3ccc([N+](=O)[O-])cc3[N+](=O)[O-])C1=O)C2(C)C (stereo not given),94.1%
20,S=c1[nH]c2cc(Cl)ccc2o1,102%

row,SMILES,growth
1,COc1cc2c3c(c1O)-c1ccccc1[C@@H]1OC(=O)N(CC2)[C@H]31,104%
2,CC(C)CSc1oc(-c2ccccc2)nc1S(=O)(=O)c1ccccc1,102%
3,C#CCOc1cccc(-c2ncc3cc(NC(=O)CCl)ccc3n2)c1,2.89% (active)
4,Cn1c(=O)c2c(nc(NC3=NS(=O)(=O)c4ccccc43)n2Cc2ccccc2)n(C)c1=O,96.1%
5,COc1cc2c(c(OC)c1OC)C(=O)CC(c1cccc(NC(=O)c3ccccc3Br)c1)O2 (stereo not given),95.5%
6,CC(C)(CO)N(CCO)CCO,103%
7,CC(=O)c1c(Nc2ccc(F)c(F)c2F)[nH]c2c(F)cc(F)cc2c1=O,22%
8,C#CCOc1ccc2ncnc(Nc3cccc(NC(=O)CCl)c3)c2c1,71.8%
9,COc1ccc(/C=C/C(=O)c2ccc(NC(=O)CSc3nnc(-c4cc(-c5ccccc5)nc5ccccc45)n3-c3ccccc3)cc2)cc1,101%
10,CCn1cc(C2=C(c3cn(C)c4ncccc34)C(=O)NC2=O)c2cccnc21,87.7%
11,NNC(=S)N/N=C/c1ccccn1,48.3%
12,Cc1ccc2nc(Cl)c(Cn3nnnc3SCc3ccccc3)cc2c1,98.8%
13,Clc1nn2c(Cn3cnc4c(NCc5ccccc5)ncnc43)nnc2c2ccccc12,61.9%
14,CN(C)c1ccc(/C=C2/C=C(c3ccccc3)OC2=O)cc1,107%
15,O=C(CN1C(=O)NC2NC(=O)NC21)N/N=C/c1ccc(Cl)cc1Cl (stereo not given),102%
16,COc1cccc(Nc2ccnc3[nH]c4ccc([N+](=O)[O-])cc4c23)c1,37.4%
17,COc1ccc(C/C(C)=C(/c2ccc(OCCN3CCCCCC3)cc2)c2ccc(OC(=O)NCc3ccccc3)cc2)cc1,87.4%
18,O=C(O)C1CN(c2cccc(Cl)c2)N(c2cccc(Cl)c2)C1=O (stereo not given),82.8%
19,CN(C)c1ccc(/C=C/C(=O)c2ccc(Nc3nc(Nc4ccc(F)cc4)nc(Nc4ccc(Cl)cc4)n3)cc2)cc1,92.7%
20,COC(=O)c1nc(-c2ccccc2)oc1S(=O)(=O)N1CCC(C(N)=O)CC1,93.3%
